# Data taken from PubChem BioAssay.
# The source made the active and inactive calls. Unless noted, no stated cut-off is given here; in the data, active means inhibition above about 80%; inactive means the rest.
# Tests used:
# [1] = LFS_MB_P medulloblastoma growth inhibition, cell-based, chromothripsis tumors, cisplatin or BGB combos (AID 1671449); conditions: LFS_MB_P medulloblastoma cells;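 further: cells exposed for 96 hours; 0% = vehicle DMSO and 100% = killing by high DMSO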
# [2] = HDN33 neuroblastoma growth inhibition, cell-based, chromothripsis tumors, cisplatin or BGB combos (AID 1671450); conditions: HDN33 neuroblastoma cells, stronger effect = higher value;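 further: cells exposed to compound for four days; 0% = vehicle DMSO and 100% = cell killing by high DMSO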
# [3] = ICB984 medulloblastoma cell growth inhibition, synergistic combos for chromothripsis tumors, cisplatin or BGB combos (AID 1671451; call rule not given here;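 further: cells exposed for 96 hours before readout; 0% = vehicle DMSO and 100% = killing by high DMSO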); conditions: ICB984 medulloblastoma cells, drug combinations, stronger effect = higher value
# [4] = LFS_MB_1R medulloblastoma cell growth inhibition, synergistic combos for chromothripsis tumors, cisplatin or BGB combos (AID 1671452); conditions: LFS_MB_1R medulloblastoma cells, stronger effect = higher value;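 further: cells exposed for 96 hours before readout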
# [5] = HTB85 osteosarcoma cell growth inhibition, synergistic combos for chromothripsis tumors, BGB or cisplatin IC20 combos (AID 1671453); conditions: HTB85 osteosarcoma cells, drug combinations, stronger effect = higher value;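 further: cells exposed for 96 hours before readout; 0% = vehicle DMSO and 100% = high DMSO killing control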
# [6] = CRL2098 osteosarcoma cell growth inhibition, synergistic combos for chromothripsis tumors, BGB or cisplatin IC20 combos (AID 1671454); conditions: CRL2098 osteosarcoma cells, drug combinations, stronger effect = higher value;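 further: cells exposed for 96 h before readout; 0% = vehicle DMSO and 100% = killing by high DMSO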
# [7] = HD-MB03 medulloblastoma cell growth inhibition, synergistic combos for chromothripsis tumors, BGB or cisplatin IC20 combos (AID 1671455; in the data active means inhibition above about 83%;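 further: 0% = vehicle DMSO and 100% = high DMSO as cytotoxic control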); conditions: HD-MB03 medulloblastoma cells, stronger effect = higher value
# [8] = UWB1.289 ovarian carcinoma cell growth inhibition, synergistic combos for chromothripsis tumors, BGB or cisplatin combos (AID 1671456); conditions: UWB1.289 ovarian carcinoma cells, stronger effect = higher value;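 further: cells exposed to compound for four days; 0% = vehicle DMSO and 100% = killing by high DMSO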
# [9] = LFS_MB_2R medulloblastoma cell growth inhibition, synergistic combos for chromothripsis tumors, cisplatin combos (AID 1671457); conditions: LFS_MB_2R medulloblastoma cells, stronger effect = higher value;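 further: cells exposed to compound for four days before readout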
# [10] = MDA-MB-436 breast carcinoma cell growth inhibition, synergistic combos for chromothripsis tumors, BGB or cisplatin combos (AID 1671458; call rule not given here;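 further: cells exposed for 96 hours; 0% = vehicle DMSO and 100% = killing by high DMSO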); conditions: MDA-MB-436 breast carcinoma growth inhibition, drug combinations, stronger effect = higher value
# [11] = UWB1.289_BRCA1 ovarian cancer growth, cell-based, BGB or cisplatin combinations (AID 1671459); conditions: UWB1.289 BRCA1 ovarian carcinoma, drug combinations, stronger effect = higher value
# [12] = human astrocyte viability loss, single and combined drugs, cytotoxicity control for chromothriptic childhood tumor combination screen, cell-based, BGB or cisplatin IC20 combos (AID 1671460); conditions: Human astrocytes, drug combinations, stronger effect = higher value;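 further: cells exposed to compounds for 96 hours before viability readout; 0% = vehicle and 100% = killing control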
# [13] = growth inhibition of BT084 medulloblastoma cells, cell-based, ICGC_MB145, cisplatin and BGB IC40 combos (AID 1671461); conditions: drug combinations, stronger effect = higher value;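 further: cells exposed to drugs for 96 hours; 0% = vehicle DMSO and 100% = high DMSO full killing control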
# [14] = growth inhibition of RCMB18 medulloblastoma cells, cell-based, cisplatin and BGB IC40 combos (AID 1671462); conditions: stronger effect = higher value;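 further: cells exposed to compound for four days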
# [15] = growth inhibition of CRL1545 osteosarcoma cells, cell-based, cisplatin and BGB IC20 combos (AID 1671464); conditions: stronger effect = higher value;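 further: cells exposed to compound for 96 hours before readout; 0% = vehicle DMSO and 100% = high DMSO killing control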
# [16] = measured here: combination with BGB IC40, at 0.05 µM
# [17] = measured here: with BGB IC20 combination, at 0.5 µM
# [18] = measured here: with cisplatin IC20 combination, at 0.5 µM
# [19] = measured here: combination with cisplatin, at 0.5 µM
# [20] = measured here: combination with cisplatin, at 5 µM
compound,measurement,setting,value
CC1OC(CC(=O)O)CC2=C1C(=O)c1c(O)cccc1C2=O (stereo not drawn),inhibition,"[1]; at 0.5 µM, stronger effect = higher value",13.6% (inactive)
same,inhibition,"[1]; measured here: combination with BGB IC20, at 0.005 µM",-20.4%
same,inhibition,"[1]; measured here: combination with BGB IC40, at 0.005 µM",-16.6%
same,inhibition,[1]; [16],120%
same,inhibition,"[1]; measured here: combination with cisplatin, at 0.5 µM, stronger effect = higher value",28.7%
same,inhibition,"[1]; measured here: combination with cisplatin, at 5 µM, stronger effect = higher value",128%
same,inhibition,"[2]; BGB combo, at 5 µM",100%
same,inhibition,[2]; at 0.5 µM,99.9% (active)
same,inhibition,"[2]; cisplatin combo, at 5 µM",99.9%
same,inhibition,[2]; [17],99.9%
same,inhibition,[2]; [18],99.9%
same,inhibition,"[2]; single agent, at 5 µM",99.9%
same,inhibition,"[3]; BGB IC20 combo, at 0.005 µM",101%
same,inhibition,"[3]; BGB IC40 combo, at 0.005 µM",102%
same,inhibition,"[3]; BGB IC40 combo, at 0.05 µM",102%
same,inhibition,[3]; at 0.5 µM,0.28% (inactive)
same,inhibition,"[3]; cisplatin combo, at 0.05 µM",102%
same,inhibition,"[3]; cisplatin combo, at 0.5 µM",10.8%
same,inhibition,"[3]; cisplatin combo, at 5 µM",102%
same,inhibition,"[3]; measured here: 5 uM single agent, at 5 µM",98.7%
same,inhibition,[4]; at 0.5 µM,106% (active)
same,inhibition,[4]; [16],101%
same,inhibition,[4]; [19],111%
same,inhibition,[4]; [20],106%
same,inhibition,[5]; at 0.5 µM,99.9% (active)
same,inhibition,"[5]; measured here: with BGB IC20, at 0.5 µM",100%
same,inhibition,"[5]; measured here: with BGB IC20, at 5 µM",100%
same,inhibition,"[5]; measured here: with cisplatin IC20, at 0.5 µM",99.9%
same,inhibition,"[5]; measured here: with cisplatin IC20, at 5 µM",99.7%
same,inhibition,"[5]; single agent, at 5 µM",99.7%
same,inhibition,[6]; at 0.5 µM,100% (active)
same,inhibition,"[6]; measured here: combination with BGB at IC20, at 0.5 µM",100%
same,inhibition,"[6]; measured here: combination with cisplatin at IC20, at 0.5 µM",100%
same,inhibition,[7]; at 0.5 µM,99.8% (active)
same,inhibition,"[7]; measured here: combo with BGB at IC20, at 0.5 µM",99.9%
same,inhibition,"[7]; measured here: combo with cisplatin at IC20, at 0.5 µM",99.8%
same,inhibition,[8]; at 0.5 µM,102% (active)
same,inhibition,"[8]; measured here: inhibition with BGB combination, at 0.05 µM",65.9%
same,inhibition,"[8]; measured here: inhibition with cisplatin combination, at 0.05 µM",91.2%
same,inhibition,[9]; at 0.5 µM,106% (active)
same,inhibition,[9]; [19],105%
same,inhibition,[9]; [20],105%
same,inhibition,[10]; at 0.5 µM,102% (active)
same,inhibition,"[10]; measured here: BGB combination, at 0.5 µM",103%
same,inhibition,"[10]; measured here: BGB combination, at 5 µM",103%
same,inhibition,"[10]; measured here: cisplatin combination, at 0.5 µM",101%
same,inhibition,"[10]; measured here: cisplatin combination, at 5 µM",109%
same,inhibition,"[11]; BGB combination, concentration series, at 5 µM",121%
same,inhibition,[11]; at 0.5 µM,111% (active)
same,inhibition,"[11]; cisplatin combination, concentration series, at 5 µM",132%
same,inhibition,[12]; at 0.5 µM,102% (active)
same,inhibition,"[12]; measured here: combo with BGB IC20, at 0.5 µM",105%
same,inhibition,"[12]; measured here: combo with cisplatin IC20, at 0.5 µM",101%
same,inhibition,[13]; at 0.5 µM,106% (active)
same,inhibition,"[13]; cisplatin combination, at 0.5 µM",108%
same,inhibition,"[13]; cisplatin combination, at 5 µM",110%
same,inhibition,"[13]; measured here: BGB IC40 combination 0.05 uM, at 0.05 µM",67.7%
same,inhibition,"[13]; single agent, at 5 µM",107%
same,inhibition,[14]; at 0.5 µM,99.3% (active)
same,inhibition,"[14]; cisplatin combo, at 5 µM",103%
same,inhibition,"[14]; measured here: BGB IC40 combination, at 0.05 µM",97.5%
same,inhibition,[14]; [19],102%
same,inhibition,"[14]; single agent, at 5 µM",101%
same,inhibition,[15]; at 0.5 µM,99.9% (active)
same,inhibition,[15]; [17],99.9%
same,inhibition,[15]; [18],99.9%
same,inhibition,"[15]; single agent, at 0.05 µM",99.9%
same,inhibition,"[15]; single agent, at 5 µM",99.9%
